The text below walks through data of article PMC7819943, “Rice protein-binding microarrays: a tool to detect cis-acting elements near promoter regions in rice”.

Whole data set: some 39,000 sequences, median “fluorescence intensity (a.u.)” near 4,300, cut for the highest 2% near 39,000. What follows is part of a selection rich in the highest values, with near analogues and random picks from the rest.

In this test the target is T1, OsSMF1 (Oryza sativa, UniProt Q6ZLB0 1-436).
T1 sequence: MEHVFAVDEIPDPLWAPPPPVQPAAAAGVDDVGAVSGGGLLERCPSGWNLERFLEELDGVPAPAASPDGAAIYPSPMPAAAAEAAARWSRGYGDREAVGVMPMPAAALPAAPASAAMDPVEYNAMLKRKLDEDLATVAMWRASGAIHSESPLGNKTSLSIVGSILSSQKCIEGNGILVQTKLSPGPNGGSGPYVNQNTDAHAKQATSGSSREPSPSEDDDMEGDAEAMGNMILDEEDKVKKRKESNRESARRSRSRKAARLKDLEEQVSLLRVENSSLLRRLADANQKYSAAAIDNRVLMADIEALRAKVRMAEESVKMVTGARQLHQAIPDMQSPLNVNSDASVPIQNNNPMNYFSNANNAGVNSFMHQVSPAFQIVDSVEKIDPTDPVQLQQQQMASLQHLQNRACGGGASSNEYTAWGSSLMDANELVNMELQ
Briefly: protein-binding microarray (RPBM); PBS, 2% BSA, 51.3 ng/ul salmon testes DNA, 50 uM zinc acetate, 200 nM TF, 25 C, 1 h; high values mean tight binding. Conditions: protein: recombinant; tags: N-terminal polyhistidine and DsRed monomer fusion (pET32a); chain copies: 2; label: CyDye5-dUTP incorporated in the synthesized complementary strand; 3' TTTTT single-stranded linker to array surface; dsDNA, one strand shown. In outline: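 The binding signal for each feature is its fluorescence intensity in arbitrary units. An Axon 4000B scanner was used to read a custom Agilent array that had been made double-stranded with Cy5-dUTP primer extension, blocked with 2% BSA, incubated at 25 °C for 1 h with 200 nM protein in PBS, 2% BSA, salmon testes DNA and 50 µM zinc acetate, and washed. The protein was an N-terminal polyhistidine–DsRed transcription factor fusion from E. coli BL21-CodonPlus, purified on Ni–NTA.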
With “ATCCTGTCACGGTCAGCCACGTCGCGGAGGGCAGTGCGACCGGAGTCACCTAGTGCAG”, the binding signal is 4580 fluorescence intensity (a.u.). For the sequence “GATCAAGGAGGCCGTGGCGGACAGGGAGTGCGGGGTGGATCGGAGTCACCTAGTGCAG”, the binding signal is 3360 fluorescence intensity (a.u.). With “TCCCCTTCTTCACCGATGCGGCGATGCGCGCGCCTTCTTCCGGAGTCACCTAGTGCAG”, the binding signal is 27500 fluorescence intensity (a.u.). In the case of “TAAGGCAAAAGCCAAAATTCAAATATAGTTAAAATTAAAGCGGAGTCACCTAGTGCAG”, the binding signal was 7150 fluorescence intensity (a.u.). “TTTTAATTCAAATGCCACCTAAGCGCCACGTCAACCCTATCGGAGTCACCTAGTGCAG”: the binding signal was 23500 fluorescence intensity (a.u.). With “ATACATAGCCATATATAAAATTAATGTGATAACATATTCTCGGAGTCACCTAGTGCAG”, the binding signal was 3660 fluorescence intensity (a.u.). On to “TTGCTAGTTGGTACAAAGTAAGCATGCAACACTTGTATGCCGGAGTCACCTAGTGCAG”, for which the binding signal was 42200 fluorescence intensity (a.u.). For “GAAAACTAGTCCAAAATGAGTCTTTGCTTCAATGCAAACGCGGAGTCACCTAGTGCAG”, the binding signal is 39000 fluorescence intensity (a.u.). As to “GATATAATTGCCACGTAAGCGCCACGTCAATGCCACGTGCCGGAGTCACCTAGTGCAG”, the binding signal was 52100 fluorescence intensity (a.u.).

For “AATAAACCATGGTGTTTGTATTGGTGTGTTGGTGACTACGCGGAGTCACCTAGTGCAG”, the binding signal was 3880 fluorescence intensity (a.u.).

Take “AAACATTATTAAATAGGTGTATGAATGACAGTCATACTTGCGGAGTCACCTAGTGCAG”: the binding signal is 3490 fluorescence intensity (a.u.). On to “GCTCCTCACCCGCCGTGAACCCAACCCACATCCGCTGACGCGGAGTCACCTAGTGCAG”, for which the binding signal was 3300 fluorescence intensity (a.u.).

In the case of “AGATCCCGAATTCGTGCCACGTGATCTGCCGTCGTGTATTCGGAGTCACCTAGTGCAG”, the binding signal was 6050 fluorescence intensity (a.u.). As to “TAAGGAGGGTGTTGGGAGGGTGGGAGCTTTGCTTGGGGTGCGGAGTCACCTAGTGCAG”, the binding signal was 3950 fluorescence intensity (a.u.).

“GTGCCTCCGTAGCAATGCCACGTCAGCATATGGAGCGGGTCGGAGTCACCTAGTGCAG”: the binding signal was 44600 fluorescence intensity (a.u.).

In the case of “CCACGGGTTCTTCCTCGATGCCTTCTCCGGCGCCGTCCGGCGGAGTCACCTAGTGCAG”, the binding signal was 45300 fluorescence intensity (a.u.). Next, “TTCCCCTTCCGCGACTGCGAGCTTCTCCGCCGCCGCCGCCCGGAGTCACCTAGTGCAG”: 3160 fluorescence intensity (a.u.). As to “TTTATTAATATATATATATATATATATATATATATATATACGGAGTCACCTAGTGCAG”, the binding signal is 7400 fluorescence intensity (a.u.). Next, “GCCGCCGCTCCCTCCCAATGACCCGCCGGATCTCCTAGTGCGGAGTCACCTAGTGCAG”: 3160 fluorescence intensity (a.u.); “ATGCATGGTATGTCACGTTGTGACTTGCCTACACTAAAGCCGGAGTCACCTAGTGCAG”: 4520 fluorescence intensity (a.u.); “AAGTCCGATTCGTGAGTCACAGATGTTGACTCGCCGAAAACGGAGTCACCTAGTGCAG”: 5350 fluorescence intensity (a.u.). In the case of “TCCTCCCATCTCTCTCTCTTTTGCCCACACTCTTTTCACACGGAGTCACCTAGTGCAG”, the binding signal is 5660 fluorescence intensity (a.u.). Next, “CGCCGAGCTGCCACGCTCGCGTCGCGTCCAGATGCGCGCGCGGAGTCACCTAGTGCAG”: 3680 fluorescence intensity (a.u.); “CCTTGCCGCCGGCCAATTTATTGACTCACCGAGAAGTTTGCGGAGTCACCTAGTGCAG”: 5600 fluorescence intensity (a.u.).

Turning to “TTCTCCCACCGCATCCTCTCTCCCCTTGAGTATTTACTTTCGGAGTCACCTAGTGCAG”, the binding signal is 3420 fluorescence intensity (a.u.).

As for “AAATTCGTTCTACAACTAAACAGGTTGCTTCAGAGTGCAACGGAGTCACCTAGTGCAG”, the binding signal was 30800 fluorescence intensity (a.u.). In the case of “CAACACGCTCGATATCATCTAGTTAAACTAACCTAGTGTGCGGAGTCACCTAGTGCAG”, the binding signal was 42700 fluorescence intensity (a.u.). Next, “CGACGAGAAGGACACCTCCTCGGAAAAGGGAGGGCGTCGGCGGAGTCACCTAGTGCAG”: 44600 fluorescence intensity (a.u.); “CTTCTCCTGCATGGCAAGTCGCTGATCACAACTACGCATCCGGAGTCACCTAGTGCAG”: 3610 fluorescence intensity (a.u.); “AATGGACCACCGTTAGTCCACCAGTCAGCCAACCAATGGCCGGAGTCACCTAGTGCAG”: 3360 fluorescence intensity (a.u.). In the case of “TTAGCCATTGCTACTTGCTTGCAGCGCGCGTGTCGGCTAGCGGAGTCACCTAGTGCAG”, the binding signal was 25300 fluorescence intensity (a.u.).

For “AAAGTCAATATAGGAATACAATTTAGAAGTAACTTAAATTCGGAGTCACCTAGTGCAG”, the binding signal is 25600 fluorescence intensity (a.u.). As to “CCCACCTTTCAAATTCCACGTCCGCCAATAATATTATTACCGGAGTCACCTAGTGCAG”, the binding signal is 6710 fluorescence intensity (a.u.). With “TACCAGTGTCACGCAGTGACGCAATGGATCATGCTATCCACGGAGTCACCTAGTGCAG”, the binding signal is 4450 fluorescence intensity (a.u.).

Turning to “TAGGATGCCACGTCATCTCTCCCTTCCCCTCTCTCTCTCCCGGAGTCACCTAGTGCAG”, the binding signal was 27000 fluorescence intensity (a.u.). Next, “TGTGACCCATTCTAATACAATAAATCTGGACATGTGTACTCGGAGTCACCTAGTGCAG”: 3630 fluorescence intensity (a.u.).

“ACCCATATAATTAAGGTGCCAATGCTGCTAATACTCTCTCCGGAGTCACCTAGTGCAG”: the binding signal is 46100 fluorescence intensity (a.u.).

With “TGCTGCCTTTATCATCACCAAGAGCCACTACCTTGCCTTACGGAGTCACCTAGTGCAG”, the binding signal is 4370 fluorescence intensity (a.u.).

As for “CAAACAATATTCTTTTGTGACTAGATCAAGCCGTAGTGTTCGGAGTCACCTAGTGCAG”, the binding signal was 3650 fluorescence intensity (a.u.). In the case of “TGATAATAATTATTTCTTGGTCTTTAAATTAAGGGTGATTCGGAGTCACCTAGTGCAG”, the binding signal is 14800 fluorescence intensity (a.u.).

Turning to “TTTCAGTAGCGTCGGCTGCTCTATCTACTTGCATTGCCTGCGGAGTCACCTAGTGCAG”, the binding signal was 41000 fluorescence intensity (a.u.). Turning to “GGGGTGAAAATGAATTAGATGCCACGTGCAGGTTCGCATGCGGAGTCACCTAGTGCAG”, the binding signal was 10000 fluorescence intensity (a.u.).

With “GTATTGTGTGTATTTATACATCATGAAAGAATAGAATAAACGGAGTCACCTAGTGCAG”, the binding signal was 28600 fluorescence intensity (a.u.).
